Source: PubChem BioAssay AID488969 (Vanderbilt High Throughput Screening Facility, 2010)
Whole data set: some 110,000 compounds, median “z-score” near -0.1, cut for the highest 2% near 2. This is one part of a sample in which the highest values are shown more often than they occur. The source made the active and inactive calls.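 How the source made its calls: active means z-score in the third read window above 3 or below -3; inactive means the rest.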

These compounds were tested against Metabotropic glutamate receptor 8 (Rattus norvegicus) (UniProt P70579) (assay: rat mGluR8 modulators via GIRK flux, primary screen, cell-based, thallium flux, HTS (AID 488969)). Conditions: HEK293 rat mGluR8, GIRK (G protein-gated inwardly rectifying potassium channel) thallium flux, FluoZin2; at 10 µM; stronger effect = higher value; submaximal glutamate (EC20) added with thallium.
Metabotropic glutamate receptor 8 (Rattus norvegicus), sequence (P70579 whole entry, looked up): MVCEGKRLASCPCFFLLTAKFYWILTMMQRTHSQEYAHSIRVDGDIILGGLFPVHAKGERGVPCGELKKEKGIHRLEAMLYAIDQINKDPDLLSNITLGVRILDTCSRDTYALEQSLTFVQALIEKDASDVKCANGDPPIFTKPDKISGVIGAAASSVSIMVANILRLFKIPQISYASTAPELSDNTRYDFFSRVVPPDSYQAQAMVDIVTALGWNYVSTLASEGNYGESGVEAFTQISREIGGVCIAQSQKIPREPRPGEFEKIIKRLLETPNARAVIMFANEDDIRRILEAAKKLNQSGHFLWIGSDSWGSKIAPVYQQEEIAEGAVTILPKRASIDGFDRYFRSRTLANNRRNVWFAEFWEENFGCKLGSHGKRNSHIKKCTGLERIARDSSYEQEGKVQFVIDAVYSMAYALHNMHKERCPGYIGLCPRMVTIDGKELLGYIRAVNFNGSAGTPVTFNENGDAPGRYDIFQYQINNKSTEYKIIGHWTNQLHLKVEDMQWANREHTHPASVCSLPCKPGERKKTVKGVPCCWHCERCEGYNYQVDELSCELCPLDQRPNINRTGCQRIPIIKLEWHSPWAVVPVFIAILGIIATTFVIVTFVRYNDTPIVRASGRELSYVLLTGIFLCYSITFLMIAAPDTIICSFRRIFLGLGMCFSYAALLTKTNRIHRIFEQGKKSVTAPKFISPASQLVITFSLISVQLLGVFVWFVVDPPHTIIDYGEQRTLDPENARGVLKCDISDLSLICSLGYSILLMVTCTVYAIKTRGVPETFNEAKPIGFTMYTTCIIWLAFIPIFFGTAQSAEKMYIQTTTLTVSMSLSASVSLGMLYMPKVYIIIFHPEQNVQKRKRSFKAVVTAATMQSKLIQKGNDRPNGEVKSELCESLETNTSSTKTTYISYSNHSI
For `C/C(=N\NC(=O)COc1ccc(C)cc1C(C)C)c1ccc(-n2ccnc2)cc1`, the z-score was 2.53. Work on `Cc1c(C(=O)Nc2ccccc2)cn2c(nc3ccccc32)c1C#N` yielded a z-score of -0.348. Work on `O=C(O)c1cc([N+](=O)[O-])ccc1N1CCCCC1` yielded a z-score of -0.123. With `O=S(=O)(NCCc1csc(-c2cccnc2)n1)c1ccc2c(c1)OCCO2` the z-score was -0.0667. `S=C(NCCSCc1ccc(Cl)cc1Cl)Nc1ccccc1` gave a z-score of -0.181. Compound `CCOC(=O)CC1C(=O)NCCN1C(=O)c1cc2c(=O)n3ccccc3nc2s1` (centres undefined) has a z-score of -0.533. Work on `CC(C)(C)C(C(Oc1ccc(Cl)cc1)n1cncn1)n1nnnc1C(c1cccc(Cl)c1)N1CCCCC1` (centres undefined) yielded a z-score of 0.12. In the case of `COC(=O)C1=C(C)N(CC(C)C)C(=O)/C1=C\c1cccs1`, the z-score is reported as -0.236. Work on `CC(C)CC(C(=O)Nc1oc(-c2ccccc2)c(-c2ccccc2)c1C#N)N1C(=O)c2ccccc2C1=O` (centres undefined) yielded a z-score of -0.151. With `CCOC(=S)NC(=O)c1sc2ccccc2c1Cl` the z-score was 11.1 (active). Compound `O=C(CSCc1ccc(F)cc1)Nc1ccccc1` has a z-score of 0.0848. `CCCCNC(=S)NNC(=O)c1csc(C)c1C` was tested, and the z-score was 0.0325. For `Cc1ccc2nsnc2c1S(=O)(=O)Nc1cccc2nsnc12`, the z-score was 14.7 (active). Compound `CCN(CC)S(=O)(=O)c1ccc(NCc2ccccc2)nc1` has a z-score of -0.962. `CN(C)c1ccc(C(=O)Nc2nc3c(s2)CCCC3)cc1` gave a z-score of 0.874. `CCOc1cc2[nH]c(=S)n(CCN3CCCCC3CC)c(=O)c2cc1OCC` (centres undefined) gave a z-score of 1.73. In the case of `CCOC(=O)c1c(C=O)c(C)n(Cc2ccc(Cl)cc2)c1C`, the z-score is reported as 0.0766. `O=C1CN(C(=O)CSc2nc3ccccc3n2CCc2ccccc2)c2ccccc2N1` showed a z-score of -0.346. `COc1ccccc1C(O)Cc1nc2ccccc2n1C` (centres undefined) gave a z-score of -0.393. `COC(=O)C(C)Sc1nnc(Cc2cc(=O)[nH]c(=O)[nH]2)n1-c1ccc(OC)cc1` (centres undefined) gave a z-score of 0.194. For `CCOC(=O)c1c(C)[nH]c(C(=O)/C(C#N)=C/c2ccc(OC(F)F)c(OC)c2)c1C`, the z-score was -0.315. With `CCn1c(=NC(=O)CSC(C)=O)sc2ccccc21` the z-score was 3.49 (active). With `Cc1ccc2oc(-c3cccc(NC(=O)c4cc(-n5cnnc5)ccc4Cl)c3)nc2c1` the z-score was -0.0315. `CCN(CC)S(=O)(=O)c1cccc(C(=O)N2CC(O)CC2C(=O)OC)c1` (centres undefined) gave a z-score of -0.00902. With `CCn1c(-c2ccc(-c3ccccc3)cc2)c[nH]c1=S` the z-score was 3.86 (active). `CCCCN(CCCC)S(=O)(=O)c1ccc(C(=O)Nc2nnc(COC)o2)cc1` showed a z-score of 1.03. For `C=CCN(CC=C)C(=S)NC(=O)/C=C/c1ccc(C)cc1`, the z-score was 4.57 (active). `CCN(CCCNC(=O)CCNC(=O)Cn1ccc2ccccc2c1=O)c1ccccc1` gave a z-score of -0.46. Work on `S=c1[nH]nc(-c2ccccn2)n1/N=C/c1ccccc1` yielded a z-score of -0.194. `S=C(Nc1ccc(Cl)cc1)N1CCCC1` was tested, and the z-score was 0.113. Compound `CCC(=O)NC(=S)Nc1ccc(NC(=O)COc2ccc(Cl)c(C)c2)cc1` has a z-score of -0.0852. Compound `O=C(Cc1ccccc1)NC(=S)Nc1cc(C(F)(F)F)ccc1Cl` has a z-score of 0.00533. `COc1ccc(C(=O)CC(=O)C(=O)NCCc2cccc(C)c2)cc1` was tested, and the z-score was 3.99 (active). In the case of `Cc1nn(Cc2ccc(Cl)cc2)c(C)c1NC(=O)C1CC=CCC1C(=O)O` (centres undefined), the z-score is reported as -0.0201. `CCOC(=O)c1c(NC(=O)OC)sc2c1CCC2` was tested, and the z-score was 0.00121. Compound `COc1ccc(C(=O)Nc2ccc(Cl)c(Cl)c2)c(OC)n1` has a z-score of -0.192. `Cc1cccc(C(C)C)c1NC(=O)c1ccc(CN(c2ccccc2)S(=O)(=O)c2ccccc2)cc1` showed a z-score of -0.0858. In the case of `C=CCn1cc([N+](=O)[O-])nc1C`, the z-score is reported as -0.339. `NC(Cc1ccc2nsnc2c1)C(=O)O` (centres undefined) gave a z-score of 0.179. `O=C1C(=C(c2ccccc2)c2ccccc2)Nc2ccccc21` showed a z-score of -1.32. Compound `O=C(CSc1nc2ccsc2c(=O)n1NC(=O)c1ccccc1)Nc1nccs1` has a z-score of -0.202. In the case of `COC(=O)c1ccccc1NC(=S)NC(=O)c1cccc2ccccc12`, the z-score is reported as 0.972. Work on `Cc1cccc(-n2c(O)c(C=NCc3ccccn3)c3ccccc3c2=O)c1` yielded a z-score of -0.159. For `CCC(=O)Nc1ccc(N2CCCCC2)cc1`, the z-score was -0.169. In the case of `O=C(NNC(=S)Nc1cccc2ccccc12)c1cccc(Br)c1`, the z-score is reported as 13.9 (active). In the case of `Cc1ccc(C(=O)CC(=O)c2cc(Cl)ccc2O)cc1`, the z-score is reported as 7.14 (active). Compound `Cc1ccc(C2CC2c2n[nH]c(=S)n2-c2cccc(Cl)c2)cc1` (centres undefined) has a z-score of 0.358. `CC(=O)c1cc2c(cc1NC(=O)c1cc3nc(C(C)C)cc(C(F)(F)F)n3n1)OCO2` gave a z-score of -0.248. Compound `CCOC(=O)c1c(-c2ccc(C)o2)csc1NC(=O)CSc1nnc(C)s1` has a z-score of -1.11. `CC(C1CC1)N(C(=O)NC1CCS(=O)(=O)C1)c1ccccc1` (centres undefined) showed a z-score of -0.27. `CCn1cc(C2=NOC(C(=O)Nc3ccccc3C(=O)OC)C2)c(C)n1` (centres undefined) was tested, and the z-score was -0.574. `COc1cc(C)ccc1OCCCON1C(=O)CCC1=O` showed a z-score of 0.122. For `Cc1ccc(C)c(NC(=S)c2nc3ccccc3s2)c1`, the z-score was 8.98 (active). In the case of `CC1(C)Cc2nc(NCCN3CCOCC3)c(C#N)cc2CO1`, the z-score is reported as 7.19 (active). `O=C(CCN1C(=O)c2ccccc2C1=O)Nc1sc2c(c1C(=O)NCC1CCCO1)CCC2` (centres undefined) was tested, and the z-score was -0.294. `CN(C)C=NC(=O)c1ccc([N+](=O)[O-])c(CS(=O)(=O)c2ccc(Cl)cc2)c1` was tested, and the z-score was -0.0395. In the case of `COc1cccc(N(CC(=O)Nc2cccc(C(C)=O)c2)S(C)(=O)=O)c1`, the z-score is reported as 4.2 (active). In the case of `COc1ccc(NC(=O)C(NC(=O)CC2NC(=O)NC2=O)c2ccccc2)cc1` (centres undefined), the z-score is reported as 0.0457. Compound `COc1cc(/C=C2/SC(N)=NC2=O)ccc1Oc1ccc([N+](=O)[O-])cc1[N+](=O)[O-]` has a z-score of -0.644. `O=C(CSc1nnc2ccccn12)Nc1nsc(-c2ccccc2)n1` was tested, and the z-score was 3.63 (active). Work on `CC(=O)Nc1cc2c(cc1NC(=O)Cn1nc(-c3ccccc3F)ccc1=O)OCCO2` yielded a z-score of -0.0689. `CC(=O)c1ccc(OCC(O)CN2CCCC(C)C2)cc1` (centres undefined) gave a z-score of -0.0491. With `C=C(C)CNC(=S)N/N=C(\C)c1ccc(-n2ccnc2)cc1` the z-score was -0.342. `Cc1ccc(OC(=O)CCc2c(C)nc3ncnn3c2C)cc1` was tested, and the z-score was -0.382. `O=C(O)C1C2C=CC(C2)C1C(=O)NCCc1cccc(Cl)c1` (centres undefined) was tested, and the z-score was 6.03 (active). In the case of `CCC1=NN(C(=O)c2ccc(C)cc2)C(O)(c2ccc(Br)cc2)C1` (centres undefined), the z-score is reported as 0.175. `CCn1c(SCC(=O)NC(C)(C)C)nnc1-c1ccoc1C` gave a z-score of 0.155. In the case of `CN(CCC#N)C(=O)CSc1ncnc2sc(-c3ccccc3)cc12`, the z-score is reported as 8.2 (active). Compound `COC(=O)C1=C(C)NC2=C(C(=O)CC(C)(C)C2)C1c1ccsc1` (centres undefined) has a z-score of 0.803. `CCc1ccc(S(=O)(=O)NCc2cn3c(C)csc3n2)s1` gave a z-score of 0.337. `O=C(COc1ccc(F)cc1Br)N1CCc2ccccc21` gave a z-score of -0.0164. `C/C(N)=C(/C#N)C(=O)CN1CCCCC1` showed a z-score of 0.678. For `CN(C)c1ccc(/C=C/C(=O)c2ccccc2)cc1[N+](=O)[O-]`, the z-score was -0.207. Compound `O=C(Nc1ccc(N2CCN(C(=O)c3ccco3)CC2)c(Cl)c1)c1c(F)c(F)c(F)c(F)c1F` has a z-score of -0.334. `CC(C)C(=O)Nc1nnn(C)n1` was tested, and the z-score was 9.51 (active). `CC(=O)c1cn(CC(=O)NCc2cccnc2)c2ccccc12` was tested, and the z-score was 0.276. Compound `Cc1onc(-c2ccccc2Cl)c1C(=O)NC(=S)NCCc1ccccc1` has a z-score of 2.63. For `Cc1cccc(NCc2ccccc2O)c1C`, the z-score was 0.825. `CCOC(=O)c1[nH]c(C)c(C(=O)N(C)Cc2ccccc2)c1C` gave a z-score of 0.89. Compound `CCCc1cc(=O)[nH]c(/N=C(/NC(=O)c2ccccc2)Nc2ccc3c(c2)OCCO3)n1` has a z-score of -0.0513. `CCOC(=O)N1CCN(Cc2nc(N)nc(Nc3ccccc3C)n2)CC1` showed a z-score of -0.106. In the case of `Cc1cccc(C)c1OCC(=O)Nc1oc(-c2ccccc2)c(-c2ccccc2)c1C#N`, the z-score is reported as -0.376. `COc1ccc(OC)c(-c2cc(C(=O)Nc3c(C)nn(Cc4ccccc4Cl)c3C)no2)c1` showed a z-score of -0.834. Work on `N=c1c2c3c(sc2ncn1CCCO)CCCC3` yielded a z-score of -0.123. With `COc1cc2cnncc2cc1OC` the z-score was 3.21 (active). For `O=C(Nn1cnnc1)c1cc2cc(Br)ccc2oc1=O`, the z-score was 4.37 (active). In the case of `CCOC(=O)c1sc(NC(=S)NC(=O)c2ccccc2Cl)c(C(=O)OCC)c1C`, the z-score is reported as 0.214. In the case of `COc1nc(-c2ccccc2)cc(-c2ccccc2)n1`, the z-score is reported as 2.45. In the case of `Cc1ccc2oc(C(=O)Nc3nnc(C)s3)c(C)c2c1`, the z-score is reported as -0.9. In the case of `Cc1ccc(OCC(O)Cn2c(=N)n(CCN3CCCCC3)c3ccccc32)cc1` (centres undefined), the z-score is reported as 4.9 (active). Compound `Cc1[nH]n(-c2ccccc2)c(=O)c1S(=O)(=O)c1ccccc1` has a z-score of -0.642. With `Cn1c(SCCOc2cccc(Cl)c2)nnc1-c1ccncc1` the z-score was -0.17. Compound `O=C(NC(=S)N1CCOCC1)C12CC3CCC(CC(C3)C1)C2` has a z-score of 0.454. `O=c1c(-c2ccco2)[n+]([O-])c2ccccc2n1OCc1ccccn1` was tested, and the z-score was -0.153. In the case of `CCOC(=O)c1nnn(-c2nonc2N)c1-c1cccc2ccccc12`, the z-score is reported as -1.66. Compound `Cc1snc(SCC(=O)N/N=C(\N)COc2ccc(F)cc2)c1C#N` has a z-score of 0.165. Compound `CCOc1ccc(NC(=O)CSc2nccn2C)cc1` has a z-score of -0.0963. Work on `O=C(CCSc1ccccc1)Nc1nccs1` yielded a z-score of 0.115. `CCOC(=O)c1c(C)n(C)c2ccc(O)c(CN3CCCCC3)c12` was tested, and the z-score was 0.782. `Cc1ccc([N+](=O)[O-])cc1NC(=S)NC(=O)C(C)(C)C` gave a z-score of 0.72. For `Cc1nc2ccc(S(=O)(=O)NC(C(=O)NCc3ccc4c(c3)OCO4)C(C)C)cc2s1` (centres undefined), the z-score was -0.0773. Compound `Cc1cc2occ(CC(=O)NC3CCCc4ccccc43)c2cc1C` (centres undefined) has a z-score of 0.0042. For `COc1ccc(S(=O)(=O)NCCC(=O)NC2CCCCCCC2)cc1`, the z-score was 3.82 (active). With `Cc1ccc(Nc2cc(-n3cccn3)ncn2)c(C)c1` the z-score was -0.35. For `O=C(CSc1nncs1)NCc1ccc2c(c1)OCO2`, the z-score was -0.652. In the case of `COc1ccc(S(=O)(=O)Nc2cccc(NC(C)=O)c2)cc1`, the z-score is reported as 0.142. `CC(c1ccco1)N(C(=O)c1ccccc1NS(=O)(=O)c1ccc(Cl)cc1)c1ccccn1` (centres undefined) gave a z-score of -0.362. `O=C(NCC1(c2ccccc2)CCCC1)c1ccc(Br)o1` gave a z-score of -0.309. With `CC1CCN(CC(O)COC2CCC(C(C)(C)C)CC2)CC1` (centres undefined) the z-score was 4.18 (active). `Cc1nccn1CC(O)COc1ccccc1` (centres undefined) was tested, and the z-score was -0.0583. In the case of `COc1cc(CNCCc2c[nH]c3ccccc23)ccc1OCc1ccc(F)cc1`, the z-score is reported as 3.41 (active). Work on `COc1ccc(OCC(=O)Nc2cc3oc4ccccc4c3cc2OC)cc1` yielded a z-score of -0.347. In the case of `Cc1cc(N2CCOCC2)nc2ccc(NC(=O)CCC(=O)N3CCC(C)CC3)cc12`, the z-score is reported as 0.27. Work on `CC1(C)CC(=O)C(N=Nc2ccc(Cl)cc2)=C(O)C1` yielded a z-score of -0.154.
